37 compounds from publication PMC5540273 (PLoS ONE, 2017) can be followed below.

Each structure is given as a SMILES string.
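Also: KINOMEscan kinase panel screen.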

The test system of the first assay is EPHA3. To be noted: concentration: 1 μM, replicates: in singlicate; n = 1.
Regarding `CN1C(=O)C(Nc2cc(Cl)c(O)c(Cl)c2)=C(c2ccc(Cl)cc2)C1=O` [SB-404321], the “%Inh” value turned out to be 4%.
Still for that read-out and setting: with `CCC(=O)c1c(-c2ccccc2)c2cc(Cl)ccc2c(=O)n1Cc1cc(C(=O)NC2CC2)n(C)n1` the figure was 8%.
Consider `COc1cccc(C2=C(Nc3cccc(C(=O)O)c3)C(=O)NC2=O)c1` [SB-390770], for which the “%Inh” value is 0%.
The same measure, in the same setting: then `O=C(Nc1ccc2c(c1)OCO2)NC1CCN(c2ccnc(NCc3ccc(F)cc3)n2)CC1` [GSK1379859], with 0%; and `COc1cc2nccc(Nc3cccc(Oc4ccccc4)c3)c2cc1OC.Cl` [GW284543], with 12%.
Take `COc1cc(Nc2nccc(N3CCC(NC(=O)C(C)c4ccc(Cl)cc4)C3)n2)cc(OC)c1OC` (centres unmarked) [GSK1379757]: the “%Inh” value is reported as 0%.
On the same count and under the same terms, with `Cc1ccccc1COc1cc(-n2cnc3cc(Cl)ccc32)sc1C(N)=O` [GW813349] the figure was 0%; with `CCC(=O)c1c(-c2ccccc2)c2cc(Cl)ccc2c(=O)n1Cc1cc(S(C)(=O)=O)n(CCC(C)(C)O)n1`, 4%.
The same measure, in the same setting: with `Cc1nn2c(=O)cc(N3CCOCC3)nc2n1Cc1cccc(Cl)c1Cl` [GSK2342769] the figure was 0%.
On to `COc1ccc(Nc2nccc(N3CCC(NS(=O)(=O)c4ccc(NC(C)=O)cc4)C3)n2)cc1` (centres unmarked) [GSK1379729], for which the “%Inh” value was found to be 0%.
Regarding `Cc1cccc(-c2nc(Nc3ccc4c(cnn4C)c3)c3ccccc3n2)n1` [GW876731], the “%Inh” value is 0%.
In the case of `C[C@@H]1CC[C@H](C(=O)NC2CCCCC2)CN1c1cc(-c2ccc3c(N)n[nH]c3c2)nc(N)n1` [GSK2291363], the “%Inh” value was found to be 18%.
Turning to `COc1cc2ncn(-c3cc(OCc4ccncc4Br)c(C(N)=O)s3)c2cc1OC` [GW854278], the “%Inh” value was 21%.
The same measure, in the same setting: then `Cc1ccc(-c2ccc3c(ccc4sc5c(c43)NC[C@@H](C)N=C5N(C)C)n2)cn1`, with 0%; and `COc1ccc(-c2coc3ccc(-c4nnc(SCc5cccc(C#N)c5)o4)cc23)cc1`, with 2%; and `Cc1cc(Nc2nc(-c3cccc(C)n3)nc3ccccc23)ccn1` [GW872411], with 18%.
The same measure, in the same setting: then `Cl.NS(=O)(=O)c1cccc(Nc2cc(-c3ccc(F)cc3)n[nH]2)c1` [GW824645], with 0%; and `CC(C)(C)c1ccc(C(=O)Nc2cn3cc(-c4ccccc4)ccc3n2)cc1`, with 6%.
On the same count and under the same terms, with `CCn1c(-c2ccoc2)nc2cnccc21` [SB-733887] the figure was 0%.
For `Nc1n[nH]c2nnc(-c3ccccc3)c(-c3ccccc3)c12` [GW554060], the “%Inh” value is listed as 0%.
On the same count and under the same terms, with `CN(C)c1cc(-c2ccc3c(N)n[nH]c3c2)nc(N)n1` [GSK2219329] the figure was 4%; with `Nc1ncnc2c1ncn2-c1cccc(F)c1` [SKF-97560], 0%; with `Nc1nc(-c2ccccc2F)c(-c2ccnc3ccccc23)s1` [GW560459], 0%.
Still for that read-out and setting: with `CCn1c(-c2nonc2N)nc2ccccc21` [SB-693162/GW549034] the figure was 10%.
On the same count and under the same terms, then `Cc1ccc(Oc2ccc(Nc3ncnc4cc[nH]c34)cc2C)cn1`, with 3%; and `Cc1nnc(-c2ccc(C)c(-c3ccc(C(=O)O)cc3)c2)o1` [GW608005], with 0%.
Turning to `CCS(=O)c1ccc(-c2coc3ccc(-c4nnc(C)o4)cc23)cc1` (centres unmarked), the “%Inh” value was determined as 4%.
Same read-out and setting: with `COC(=O)c1c(-c2ccccc2)c2cc(C)ccc2c(=O)n1Cc1ccccc1` the figure was 14%; with `Nc1nccc2scc(-c3ccc4c(c3)CCN4C(=O)Cc3ccccc3)c12` [GSK2576924], 38%; with `OCCCNc1nccc(-c2c(-c3cccc(C(F)(F)F)c3)nn3cc(C(F)(F)F)ccc23)n1` [GW630813], 5%.
With `O=c1cc(N2CCOCC2)nc2n(Cc3ccc(F)c(Cl)c3)ccn12` [GSK2297099], the “%Inh” value stood at 18%.
Still for that read-out and setting: then `Cc1nnc(-c2ccc3ncn(-c4ccc(S(C)=O)cc4)c3c2)o1` (centres unmarked), with 5%; and `COC(=O)c1c(-c2ccccc2)c2cc(Br)ccc2c(=O)n1Cc1ccc(NC(=O)CCC(=O)O)cc1`, with 4%.
Same read-out and setting: with `COc1cc(OC)cc(-c2cc3cnc(N)nc3nc2NC(=O)NC(C)(C)C)c1` the figure was 0%; with `Nc1ncnc2c1ncn2-c1ccc(Cl)cc1` [AH2635], 0%.
Still for that read-out and setting: with `Cl.c1ccc(Cn2cnc3cc(Nc4ncnc5ccccc45)ccc32)cc1` [GW272142] the figure was 0%.
With `CCC(=O)c1c(-c2ccccc2)c2cc(Cl)ccc2c(=O)n1Cc1ccc(C(=O)O)cc1`, the “%Inh” value is 7%.

For the next assay, the system named is EPHA4. To be noted: concentration: 1 μM, replicates: in singlicate; n = 1.
As for `CN1C(=O)C(Nc2cc(Cl)c(O)c(Cl)c2)=C(c2ccc(Cl)cc2)C1=O` [SB-404321], the “%Inh” value was 0%.
Regarding `CCC(=O)c1c(-c2ccccc2)c2cc(Cl)ccc2c(=O)n1Cc1cc(C(=O)NC2CC2)n(C)n1`, the “%Inh” value is on record as 26%.
Take `COc1cccc(C2=C(Nc3cccc(C(=O)O)c3)C(=O)NC2=O)c1` [SB-390770]: the “%Inh” value is on record as 10%.
The same measure, in the same setting: with `O=C(Nc1ccc2c(c1)OCO2)NC1CCN(c2ccnc(NCc3ccc(F)cc3)n2)CC1` [GSK1379859] the figure was 13%.
Still for that read-out and setting: with `COc1cc2nccc(Nc3cccc(Oc4ccccc4)c3)c2cc1OC.Cl` [GW284543] the figure was 0%; with `COc1cc(Nc2nccc(N3CCC(NC(=O)C(C)c4ccc(Cl)cc4)C3)n2)cc(OC)c1OC` (centres unmarked) [GSK1379757], 22%; with `Cc1ccccc1COc1cc(-n2cnc3cc(Cl)ccc32)sc1C(N)=O` [GW813349], 0%.
Take `CCC(=O)c1c(-c2ccccc2)c2cc(Cl)ccc2c(=O)n1Cc1cc(S(C)(=O)=O)n(CCC(C)(C)O)n1`: the “%Inh” value is given as 17%.
Still for that read-out and setting: then `Cc1nn2c(=O)cc(N3CCOCC3)nc2n1Cc1cccc(Cl)c1Cl` [GSK2342769], with 21%.
The same measure, in the same setting: with `COc1ccc(Nc2nccc(N3CCC(NS(=O)(=O)c4ccc(NC(C)=O)cc4)C3)n2)cc1` (centres unmarked) [GSK1379729] the figure was 36%; with `Cc1cccc(-c2nc(Nc3ccc4c(cnn4C)c3)c3ccccc3n2)n1` [GW876731], 0%; with `C[C@@H]1CC[C@H](C(=O)NC2CCCCC2)CN1c1cc(-c2ccc3c(N)n[nH]c3c2)nc(N)n1` [GSK2291363], 12%.
`COc1cc2ncn(-c3cc(OCc4ccncc4Br)c(C(N)=O)s3)c2cc1OC` [GW854278]: the “%Inh” value turned out to be 0%.
The same measure, in the same setting: then `Cc1ccc(-c2ccc3c(ccc4sc5c(c43)NC[C@@H](C)N=C5N(C)C)n2)cn1`, with 0%.
The same measure, in the same setting: then `COc1ccc(-c2coc3ccc(-c4nnc(SCc5cccc(C#N)c5)o4)cc23)cc1`, with 25%; and `Cc1cc(Nc2nc(-c3cccc(C)n3)nc3ccccc23)ccn1` [GW872411], with 0%; and `Cl.NS(=O)(=O)c1cccc(Nc2cc(-c3ccc(F)cc3)n[nH]2)c1` [GW824645], with 0%.
Still for that read-out and setting: with `CC(C)(C)c1ccc(C(=O)Nc2cn3cc(-c4ccccc4)ccc3n2)cc1` the figure was 6%.
Consider `CCn1c(-c2ccoc2)nc2cnccc21` [SB-733887], for which the “%Inh” value is recorded as 9%.
Still for that read-out and setting: with `Nc1n[nH]c2nnc(-c3ccccc3)c(-c3ccccc3)c12` [GW554060] the figure was 12%.
Same read-out and setting: then `CN(C)c1cc(-c2ccc3c(N)n[nH]c3c2)nc(N)n1` [GSK2219329], with 8%.
Take `Nc1ncnc2c1ncn2-c1cccc(F)c1` [SKF-97560]: the “%Inh” value was 4%.
On the same count and under the same terms, then `Nc1nc(-c2ccccc2F)c(-c2ccnc3ccccc23)s1` [GW560459], with 0%; and `CCn1c(-c2nonc2N)nc2ccccc21` [SB-693162/GW549034], with 0%.
Still for that read-out and setting: then `Cc1ccc(Oc2ccc(Nc3ncnc4cc[nH]c34)cc2C)cn1`, with 22%; and `Cc1nnc(-c2ccc(C)c(-c3ccc(C(=O)O)cc3)c2)o1` [GW608005], with 18%; and `CCS(=O)c1ccc(-c2coc3ccc(-c4nnc(C)o4)cc23)cc1` (centres unmarked), with 0%.
The same measure, in the same setting: then `COC(=O)c1c(-c2ccccc2)c2cc(C)ccc2c(=O)n1Cc1ccccc1`, with 61%.
In the case of `Nc1nccc2scc(-c3ccc4c(c3)CCN4C(=O)Cc3ccccc3)c12` [GSK2576924], the “%Inh” value was determined as 4%.
Turning to `OCCCNc1nccc(-c2c(-c3cccc(C(F)(F)F)c3)nn3cc(C(F)(F)F)ccc23)n1` [GW630813], the “%Inh” value is reported as 0%.
Still for that read-out and setting: with `O=c1cc(N2CCOCC2)nc2n(Cc3ccc(F)c(Cl)c3)ccn12` [GSK2297099] the figure was 3%; with `Cc1nnc(-c2ccc3ncn(-c4ccc(S(C)=O)cc4)c3c2)o1` (centres unmarked), 46%.
Still for that read-out and setting: then `COC(=O)c1c(-c2ccccc2)c2cc(Br)ccc2c(=O)n1Cc1ccc(NC(=O)CCC(=O)O)cc1`, with 12%; and `COc1cc(OC)cc(-c2cc3cnc(N)nc3nc2NC(=O)NC(C)(C)C)c1`, with 0%; and `Nc1ncnc2c1ncn2-c1ccc(Cl)cc1` [AH2635], with 0%.
Still for that read-out and setting: then `Cl.c1ccc(Cn2cnc3cc(Nc4ncnc5ccccc45)ccc32)cc1` [GW272142], with 12%.
For the compound `CCC(=O)c1c(-c2ccccc2)c2cc(Cl)ccc2c(=O)n1Cc1ccc(C(=O)O)cc1`, the “%Inh” value stood at 7%.
